Screening results from PubChem BioAssay.
Compounds with a hit are over-represented: about 8.2% of the library has one in this group of screens.
ELG1 DNA repair = inhibitors of ELG1-dependent DNA repair in HEK293T cells. HEK293T ELG1-luciferase reporter, luminescence, 16 h; DNA damage induced by 5-fluorouridine. Potency, µM (top dose mostly 46.1 µM), inactives show top-dose activity change, negative = inhibition, actives largely listed as inhibitors. 330,000 compounds, 2.3% hits. AID 504467; further: on the % scale 0 is the no-effect control and ±100 the full control effect; nearly all actives have a fitted effect of over 55% in size
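Reporter activity after DNA damage by 5-fluorouridine is monitored. Compound-treated cells incubate 16 hr at 37 °C, then ONE-Glo is added for 30 min before luminescence reading.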
KB-V1 MDR tox = kills drug-selected multidrug resistant KB-V1 cells | KB-V1 MDR cells viability, CellTiter-Glo, 72 h | Potency, µM (doses to about 46.1 µM), most hits filed as cytotoxic | 400,000 compounds, 3.4% hits | AID 1347076; further: on the % scale 0 is the no-effect control and ±100 the full control effect; nearly all actives have a fitted effect of over 60% in size
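In this primary screen, KB-V1 cells overexpressing P-gp are incubated with library compounds (lowest to highest concentration) for 72 h at 37 degrees C before a luminescent ATP viability read.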
SW480 rerep = DNA re-replication induction in SW480 cells; SW480 DNA re-replication, Hoechst DNA content imaging, 48 h; Potency, µM (doses to about 46.1 µM), for the others: at the top dose re-replication activation, usual class: activators; 340,000 compounds, 1.8% hits; further: % of control where 0% means no effect; nearly all actives have a fitted effect of over 55% in size
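Image-based read-out: total Hoechst fluorescence of nuclei (405 nm excitation, 500-530 nm emission), with hits raising the fraction of high-intensity nuclei. SW480 colon cells incubated 48 hr with compounds at 37 C.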
MCF10A rereplic = induces DNA re-replication in MCF 10a normal breast cells | Potency, µM (top dose mostly 46.1 µM), for inactives: top-dose activity, positive = re-replication, usual class: activators | MCF 10A DNA re-replication, Hoechst nuclear intensity, 48 h | 350,000 compounds, 2.9% hits; further: % of control where 0% means no effect; nearly all actives have a fitted effect of over 50% in size
KB-3-1 tox = KB-3-1 parental cell cytotoxicity | KB-3-1 viability, CellTiter-Glo ATP luminescence, 72 h | Potency, µM (titrated, usually from 46.1 µM), hits mostly cytotoxic | 400,000 compounds, 1.4% hits; further: on the % scale 0 is the no-effect control and ±100 the full control effect; nearly all actives have a fitted effect of over 60% in size
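KB-3-1 parental drug-naive adenocarcinoma cells in DMEM/10% FBS, incubated 72 h at 37 C with pin-transferred compounds across a concentration series. Viability by CellTiter-Glo luminescence; concentration-response curves fitted after normalization.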
Starred values were filed as active, the others as inactive; i = inactive; ? = inconclusive; / = no result given. The call rests on the fitted dose curve; in most records, active means well fitted curve in the direction sought with a large enough effect; inconclusive means small, poorly fitted or top-dose-only effect, or another doubt; inactive means no such curve, though single readings can be large; an effect the other way counts as inactive or inconclusive. Potency means the concentration at half of the fitted maximal effect.

SMILES	ELG1 DNA repair	KB-V1 MDR tox	SW480 rerep	MCF10A rereplic	KB-3-1 tox
CC(C)OCCCNC(=O)c1cccc(NC(=O)c2ccccc2)c1	?	16µM*	-1%	2%	i
CC[n+]1c(/C=C/Nc2ccccc2)oc2ccc(OC)cc21	?	i	?	18µM*	i
O=C(COC(=O)CNC(=O)c1ccccc1)NC12CC3CC(CC(C3)C1)C2	/	i	/	/	i
CC(C)(C)C1CCc2onc(C(=O)N3CCOCC3)c2C1 (stereo not drawn)	20%	21µM*	-2%	19%	i
CC(C)(C#CC(O)(c1ccccc1)c1ccccc1)N1CCCCC1	?	i	-2%	4%	i
Cc1cc(C)c2c(c1)-c1c(ssc1=S)C(C)(C)N2C(=O)CSc1nncn1C	?	23µM*	-4%	?	21µM*
COc1ccc(-c2nc3c4ccccc4ccn3c2Cc2ccsc2)cc1OC	/	i	/	/	i
CCCc1cc(=O)n2[nH]cc(-c3ccc(Cl)cc3)c2n1	?	7.3µM*	18µM*	?	16µM*
CCn1c(C)nc2cc(S(=O)(=O)N3CCCCC3)ccc21	18µM*	i	-3%	5%	i
COc1ccc(/C=C(/NC(=O)c2ccco2)C(=O)N2CCCCCC2)cc1OC	-2%	?	?	0%	i
CCc1ccccc1Oc1nc2cc(-c3cccc(OC)c3)sc2c(=O)n1C	/	i	/	/	i
C=CCN1C(=O)C2(NC(=O)c3ccccc3N2)c2ccccc21 (stereo not drawn)	8%	?	18µM*	?	?
Cc1ccc(C(c2nnnn2C(C)(C)C)N(Cc2ccco2)Cc2cccs2)cc1 (stereo not drawn)	-17%	?	19%	21%	16µM*
c1coc(-c2nnc(SCc3nc4ccccc4[nH]3)o2)c1	4%	15µM*	-1%	5%	?
COc1cc(C(=S)N2CCOCC2)ccc1OC(=O)c1ccccc1C	?	i	18µM*	6%	i
CCOC(=O)c1c(NC(=O)C(=O)N/N=C/c2ccc(OCC)cc2)sc2c1CCCCC2	-2%	16µM*	1%	1%	i
O=C(C[C@@H]1C[C@@H]2c3cc(NS(=O)(=O)c4ccc(F)cc4)ccc3O[C@@H]2[C@@H](CO)O1)NC1CCCCC1	/	i	/	/	i
O=C1NC(c2cccc(OCc3ccccc3)c2)Nc2ccccc21 (stereo not drawn)	/	0.65µM*	1.8µM*	2.3µM*	0.58µM*
CCOC(=O)c1ccc(/C=C2/C=C(c3ccccc3)N(c3ccc(Cl)c(C(=O)O)c3)C2=O)cc1	?	i	10%	21µM*	?
CN(C)c1nc(NNC(=O)c2ccccc2)nc(N(C)C)n1	/	8.2µM*	0%	-3%	i
COc1cc(-c2csc(N3CCOCC3)n2)cc(OC)c1OC	-9%	i	-2%	-4%	i
CCOc1ccc2[nH]c3c(N4CCN(c5ccccn5)CC4)ncnc3c2c1	16µM*	i	?	12%	?
Cc1ccc(NC(=O)c2c(Cl)n(C)c3ccccc23)cc1	?	6.5µM*	?	?	?
O=C1CCN(Cc2ccc(O)cc2)CCN1[C@H](CO)Cc1ccccc1	0%	i	-3%	19%	i
CC1CCCC(NC(=O)CSc2ccc(F)cc2)C1C (stereo not drawn)	-6%	i	-19%	2%	i
SMILES	ELG1 DNA repair	KB-V1 MDR tox	SW480 rerep	MCF10A rereplic	KB-3-1 tox
Cn1nc(-c2ccccc2F)c2cc(C(=O)N3CCN(c4ccccc4F)CC3)sc21	/	5.2µM*	/	/	?
COc1ccc(/C=C/C2=NNC(=O)CC2)cc1	?	0.41µM*	-9%	1%	1.5µM*
CCOC(=O)Cn1nnnc1CN(Cc1ccccc1)Cc1cc2cc(CC)ccc2[nH]c1=O	-7%	i	?	10µM*	i
CCOc1ccc(OCC)c(NC(=O)CSc2nc3c(c(=O)n(C)c(=O)n3C)n2C(C)C)c1	12µM*	18µM*	18%	30%	?
C=CCn1c(NC(=O)c2ccco2)c(S(=O)(=O)c2ccccc2)c2nc3ccccc3nc21	0%	/	/	/	/
CC(=NCc1ccco1)c1c(O)n(C2CCCCC2)c(=O)[nH]c1=O	-12%	5.8µM*	12%	6%	i
Cc1nccc(-c2ccc(-n3cnc4ccccc43)cc2)n1	10µM*	i	-10%	1%	i
O=C(COc1ccc2ccc(=O)oc2c1)Nc1cccc(S(=O)(=O)N2CCCCC2)c1	?	i	-1%	4%	i
COc1ccc(CN(C(=O)c2ccco2)c2ccc(C)c(C)c2)cc1	-16%	?	16µM*	10µM*	16µM*
O=CNc1ccc(/C=C/c2ccnc3ccccc23)cc1	/	i	/	/	i
Cc1ccc(C(=O)N/N=C/c2cn(Cc3ccccc3)c3ccccc23)cn1	6.5µM*	?	?	?	16µM*
CCc1nn2c(-c3ccccc3OC)ccnc2c1-c1ccccc1	/	i	/	/	i
COc1ccccc1C(c1nnnn1C(C)(C)C)N1CCCc2ccccc21 (stereo not drawn)	-24%	23µM*	?	-10%	?
C=CCc1cc(C)ccc1OCC(O)CN1CCN(c2ccccc2)CC1 (stereo not drawn)	0%	i	3%	6%	i
O=C1CCC/C(=N\NC(=O)c2ccc(COc3ccccc3-c3ccccc3)cc2)C1	-4%	i	100%	9.2µM*	i
Cn1c(=O)c2c(-c3ccccc3Br)n(CCc3ccccc3)cc2n(C)c1=O	/	i	/	/	i
CCOCCCNC(=O)C1(O)c2ccccc2NC(=O)N1c1ccc(Cl)cc1 (stereo not drawn)	21%	i	-8%	-2%	i
CCn1c(CN2CCCCC2)nc2cc(NC(=O)COc3ccccc3C(C)(C)C)ccc21	/	i	/	/	i
CC(CNC(=O)Cn1ccc2cc(S(=O)(=O)N3CCCCCC3)ccc21)c1ccccc1 (stereo not drawn)	/	i	/	/	?
O=C(OCc1cn([C@@H]2C[C@H](c3ccc(Cl)cc3)N(C(=O)c3cccs3)C[C@H]2O)nn1)c1ccccc1	/	i	/	/	i
COc1ccc(C(=O)c2sc3nc(C)cc(-c4cccs4)c3c2N)cc1OC	?	?	?	5.2µM*	i
COC(=O)C1(C)CCCC2(C)c3cc(OC)ccc3C(=O)C(Br)C12 (stereo not drawn)	/	i	/	/	i
Cc1ccc(NC(=O)O/N=C/c2ccc(N(C)C)cc2)cc1	?	i	?	-12%	i
Cc1sc(NC(=O)CSc2nnc(C(C)C)n2C)c(C#N)c1C	-10%	i	0%	-3%	i
